Most compounds without a hit are left out; they make up all but 8.6% or so of the library.
MARV entry inh = inhibitors of Marburg virus binding or entry into cells. Marburg virus pseudotype entry/binding inhibition, cell-based. Potency, µM (highest dose often 49.2 µM), for the others: at the top dose activity change, negative = inhibition, hits mostly inhibitors. actives 6.5% (n = 18,000). AID 720532
LASV entry inh = blocks Lassa virus binding or cell entry; Lassa virus pseudotyped entry inhibition, cell-based qHTS; Potency, µM (titrated, usually from 49.2 µM), for inactives: at the highest dose activity change, negative = inhibition, usual class: inhibitors; actives 4.1% (n = 18,000)
* hit, by the source's call; ? = inconclusive; / = not tested or not shown; ! = not active in a repeat; [ ] = remark or other dose. The call rests on the fitted dose curve; tested in HEK293 cells. On the % scale 0 is the no-effect control and ±100 the full control effect; potency means the concentration at half of the fitted maximal effect.

SMILES	MARV entry inh	LASV entry inh
COC(=O)CC1=CO[C@@H](O)[C@@H]2C(CO)=CC[C@@H]12	16%[8.59 µM]	-11%[8.59 µM]
COC(=O)C1=C(C)NC(C)=C(C(=O)OCCN(C)Cc2ccccc2)[C@H]1c1cccc([N+](=O)[O-])c1	?	-6%[17.8 µM]
NS(=O)(=O)c1cccc(N=Cc2c(O)[nH]c3ccccc23)c1	?	-12%
Fc1ccc(-c2cc(-c3cn[nH]c3-c3ccccn3)ccn2)cc1	8%	57%
O=C(c1cccs1)N1C[C@@H](O)[C@@H](n2cc(C3CC3)nn2)C[C@@H]1c1ccccc1	-21%	13%
CSC[C@H]1CN(CCc2ccccc2)C(=O)[C@H]1CC(=O)Nc1ccc(Br)cc1	12%	12%
COC(=O)CC=C[C@@H](C)[C@H](O)c1ccccc1Br	-22%[8.59 µM]	-19%[8.59 µM]
COc1ccc(C=CC2=C[C@]3(C)C[C@]2(C)[C@H](c2ccc(OC)cc2)CC3=O)cc1	4%[8.59 µM]	5%[8.59 µM]
CN1CCN(CCCN2c3ccccc3Sc3ccc(Cl)cc32)CC1	10µM*	20µM*!
COc1cc(N2CCN(C(C)C)CC2)ccc1Nc1nc(Nc2cccc(F)c2C(=O)O)c2cc[nH]c2n1	-21%	-4%
COc1cccc([C@@H]2[C@@H](C)CC[C@@H]3C(=O)NC[C@H](O)CN32)c1	-11%[8.59 µM]	-5%[8.59 µM]
COC(=O)C[C@H]1c2ccccc2[C@@H]2C(=C[C@@H](C)[C@H]3C(=O)N(O)C(=O)[C@H]32)N1C(=O)OC	8%[8.59 µM]	4%[8.59 µM]
Cc1ccc(-c2c(C)cc3oc(=O)cc(-c4ccccc4)c3c2C)cc1	-17%	?
O=[N+]([O-])c1ccc(F)c([N+](=O)[O-])c1	-4%	-16%
COC(=O)N[C@@H](c1ccco1)C(C(C)=O)C(=O)OC (some centres undefined)	-27%[8.59 µM]	6%[8.59 µM]
CC[C@@H](C(=O)[C@@H](C)[C@@H](O)[C@H](C)CCc1ccc(C)c(O)c1C(=O)O)C1O[C@](CC)(C2CC[C@](O)(CC)[C@H](C)O2)C[C@@H]1C (some centres undefined)	?	7.1µM*
COC(=O)CN1CN(c2ccccc2)C2(CCN(Cc3ccc4ccccc4c3)CC2)C1=O	?	-2%
COC[C@H]1O[C@@H]2O[C@@H]1[C@@H](C=Cc1ccccc1)C[C@H]2C	5%[8.59 µM]	20%[8.59 µM]
CC[C@@]1(O)C(=O)OCc2c1cc1n(c2=O)Cc2cc3ccccc3nc2-1	2.2µM*	?
C[C@@H]1CC[C@H]2C(=O)N(Cc3cccc([N+](=O)[O-])c3)C[C@H](O)CN2[C@@H]1c1ccc(Br)cc1	33%[8.59 µM]	15%[8.59 µM]
C=C[C@@H]1C[C@H](C=C)OP(=O)(OCC(=C)C)O1 (some centres undefined)	50%	33%
O=S1(=O)CCSCCN1Cc1ccccc1Br	19%	23%
c1ccc2sc(C3(N4CCCCC4)CCCCC3)cc2c1	11µM*	?
CC1=C(C(=O)Nc2cc(Cl)c3[nH]ncc3c2)C(c2ccc(C(F)(F)F)cc2)CC(=O)N1 (centres undefined)	-33%	-20%
CC(=CC[Si](C)(C)C)CCC=O	-25%[8.59 µM]	/
SMILES	MARV entry inh	LASV entry inh
COc1ccc2c(c1)[C@@]13CCCCC1[C@@H](C2)N(C)CC3 (some centres undefined)	8.9µM*	?
c1ccc2c(c1)Sc1ccccc1N2CCN1CCCC1	?	-28%
COc1ccccc1CNc1ncnc2ccc(-c3ccccc3CN(C)C)cc12	20µM*	-6%
CCOC(=O)CN1C(=O)NC(c2ccccc2)C(C(C)=O)=C1C (centres undefined)	?	-19%[8.59 µM]
NS(=O)(=O)c1ccc(Nc2ncc(-c3ccccc3)o2)cc1	10%	-19%
CN(C)c1ccc(/C=C2/C(=O)Nc3ccccc32)cc1	8.9µM*	?
CCCCCC(=O)N1C[C@@H](n2cc(COC(=O)c3ccccc3)nn2)[C@H](O)C[C@H]1c1ccc(OC)cc1	26%	-20%
COc1cccc([C@H]2Oc3ccc(OC)cc3C(=NOC[C@@H](O)COCc3ccco3)[C@H]2O)c1	?	10%[8.59 µM]
Cc1cccc(CNc2nc(-c3cccc(NS(C)(=O)=O)c3)nc3ccccc23)c1	?	-25%
COc1c2c(c(CC=C(C)C)c3oc(=O)c(-c4ccc(O)cc4)c(O)c13)OC(C)(C)C=C2	2%	-5%
COc1cc(C(=O)OCCCN2CCCN(CCCOC(=O)c3cc(OC)c(OC)c(OC)c3)CC2)cc(OC)c1OC	7.1µM*	?
CC1=C(C(=O)Nc2ccc3n[nH]c(C)c3c2)C(c2ccc(C(F)(F)F)cc2)CC(=O)N1 (centres undefined)	?	1%
O=C1C(Cl)=C(NCCN2CCOCC2)C(=O)c2ncccc21	13µM*	11µM*
CC(C)[C@@H](OCc1ccccc1)[C@H](C)C=NOC[C@@H](O)COCc1ccco1	14%[8.59 µM]	-28%[8.59 µM]
O=C1CCCC=C1C(CCc1ccccc1)OC(=O)c1ccc(Br)cc1 (centres undefined)	22%[8.59 µM]	9%[8.59 µM]
FC(F)(F)c1cc(CO[C@H]2CCCN[C@H]2c2ccccc2)cc(C(F)(F)F)c1	10µM*	25µM*
CCc1cc2c(nc1CC)CCN(CCC(C)=NO[C@@H](C)c1cn([C@H](CO)Cc3ccccc3)nn1)C2	-27%[8.59 µM]	16%[8.59 µM]
CN1[C@@H](c2ccccc2)COc2c(Cl)cccc2S1(=O)=O	-9%	-44%
CC1O[C@@H](OC2CC(O)[C@@]3(CO)C4C(O)C[C@@]5(C)C(C6=CC(=O)OC6)CC[C@]5(O)C4CC[C@]3(O)C2)C(O)C(O)C1O (some centres undefined)	0.28µM*	0.32µM*
C=CCN1[C@@H](CC(C)C)COc2c(Cl)cccc2S1(=O)=O	-9%	19%
Cc1ncc2c(c1CNC(=O)c1cncs1)CCN(C(=O)c1csc(-c3cccs3)n1)C2	35µM*	-21%
C[C@]12C[C@@](C)(C=C1C=Cc1ccc(F)cc1)C(=O)C[C@H]2c1ccc(F)cc1	5%[8.59 µM]	/
CCCNCC(O)COc1ccccc1C(=O)CCc1ccccc1 (centres undefined)	7.1µM*	?
CC(C)CON=C1C[C@@H](O)[C@@H](O)[C@@H]2[C@H]3C(=O)N(Cc4ccc5c(c4)OCO5)C(=O)[C@@H]3CC[C@@H]12	-30%[8.59 µM]	8%[8.59 µM]
Cc1c(O)cccc1C(=O)N[C@@H](CSc1ccccc1)[C@H](O)CN1C[C@H]2CCCC[C@H]2C[C@H]1C(=O)NC(C)(C)C	11µM*	28µM*
SMILES	MARV entry inh	LASV entry inh
CCOC(=O)CN1C(=O)C2(CC(C)=C[C@@H](C)O2)c2c(Br)cccc21 (some centres undefined)	3%[8.59 µM]	32%[8.59 µM]
CCC(C(=O)O)c1ccccc1 (centres undefined)	-14%	-1%
CC(=O)OC[C@H]1O[C@H](CC=NO[C@H](C)CN2CCCCc3nc(C)c(C)cc32)C=C[C@@H]1OC(C)=O	-21%[8.59 µM]	-17%[8.59 µM]
CCOC(=O)C1=CN(CCC=C(C)C)C(=O)N(C(C)=O)C1c1ccccc1 (centres undefined)	57%[8.59 µM]	-30%[8.59 µM]
COc1cc(C)c(NC(=O)CN(C)C)cc1Nc1nc(Nc2cccc(F)c2C(N)=O)c2cc[nH]c2n1	0.79µM*	?
O=C(Nc1ccc(Br)cc1)c1cccc(S(=O)(=O)Nc2ccc(Br)cc2)c1	?	22µM*
COCC(=O)Nc1cc(C(=O)N2CCc3c([nH]c4ccccc34)C2)cc2nc(-c3ccccc3)n(C)c12	-14%	-13%
O=c1c(O)cc(C2Oc3cc(O)cc(O)c3CC2O)cc2c(C3Oc4cc(O)cc(O)c4CC3O)cc(O)c(O)c12 (centres undefined)	13µM*	5%
NC(=NCCc1ccc(I)cc1)SCCCc1cnc[nH]1	22µM*	18%
CC/C(=C(\c1ccccc1)c1ccc(OCCN(C)C)cc1)c1ccccc1	10µM*!	/
CC(C(O)c1ccc(O)cc1)N1CCC(Cc2ccccc2)CC1 (centres undefined)	10µM*	-19%
C=CCN1C(=O)CC[C@@]23C1=NC(C(=O)OC)=C(C(=O)OC)[C@@H]2N(CC#CC)c1ccccc13	-20%[8.59 µM]	-7%[8.59 µM]
C[N+](C)(C)CCCCCC[N+](C)(C)C	10%	10%
CCOC(=O)[C@@]1([C@@H](NC(=O)OC)c2cccc(C)c2)CCCC1=O	26%[8.59 µM]	9%[8.59 µM]
COc1ccc(O)c(C(C)(C)C)c1	?	-9%
